Measurements from PubChem BioAssay (NCATS).
“And” between values parts separate entries of the source, which are not always exact repeats. Identical values can stand only once. Inconclusive results are not listed. Unmarked numbers belong to inactive results. The source made the active and inactive calls. Calls follow the shape of the dose curve; as a rule, active = well fitted curve in the direction sought with a large enough effect; inconclusive = small, poorly fitted or top-dose-only effect, or another doubt; inactive = no such curve, though single readings can be large; an effect the other way counts as inactive or inconclusive. Residues, ends and D or L forms follow the SMILES beside them.

How the values were obtained:
[1] = biological target: Cellular tumor antigen p53 (Homo sapiens) (UniProt P04637); test: Primary qHTS for small molecule compounds that upregulate eGFP-tagged delta133p53alpha (in N-terminal) cells. (AID 2060322); details: NCI-H358 eGFP-delta133p53alpha fluorescence, 24 h; activation: hits give high values; also: nearly all actives have a fitted effect of over 75% in size;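 as to activation: cells pre-induced with doxycycline then dosed without doxycycline; series mostly up to about 56 µM; 0% = DMSO vehicle and 100% = reference activator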
Cellular tumor antigen p53 (Homo sapiens), sequence (P04637 whole entry, looked up): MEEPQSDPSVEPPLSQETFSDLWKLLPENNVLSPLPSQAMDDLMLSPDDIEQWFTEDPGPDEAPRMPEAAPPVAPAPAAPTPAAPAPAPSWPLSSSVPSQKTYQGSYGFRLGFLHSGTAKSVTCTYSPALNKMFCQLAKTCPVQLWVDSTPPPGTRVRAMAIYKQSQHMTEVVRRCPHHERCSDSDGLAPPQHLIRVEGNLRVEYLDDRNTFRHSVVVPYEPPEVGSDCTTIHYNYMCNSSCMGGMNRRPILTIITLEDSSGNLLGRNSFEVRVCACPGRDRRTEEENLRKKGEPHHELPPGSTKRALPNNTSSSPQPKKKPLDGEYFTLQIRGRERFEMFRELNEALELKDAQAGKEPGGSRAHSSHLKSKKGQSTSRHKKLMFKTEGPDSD
Method in brief: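 NCI-H358 cells pre-induced 24 h with 10 ng/ml doxycycline for eGFP-delta133p53alpha, plated dox-free and exposed 24 h at 37C to titrated compounds. Fixed, Hoechst-stained; gated GFP peak intensity by laser scanning cytometry, normalized to DMSO (0%) and 57.5 uM 5-azacytidine (100%).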

[2] = BET inhibitor-based combinations targeting novel dependencies in MECOM-rearranged (r) AML: SET-2 cell line (AID 2202231); details: SET-2 AML cells viability, CellTiter-Glo luminescence, 48 h; viability: hits give low values, concentration not given here; also: nearly all actives have a fitted effect of over 35% in size;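 as to viability: plate controls were DMSO treated cells for no effect and wells without cells for full effect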
Method in brief: (§1)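 Here, 11-point titrations of each agent were applied to 500 seeded cells and incubated 48 hr; CellTiter-Glo signal, scaled against DMSO and empty wells, was integrated as AUC, then Z-scored within the individual line.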

[3] = BET inhibitor-based combinations targeting novel dependencies in MECOM-rearranged (r) AML: OCI-AML3 cell line (AID 2202232); details: Potency: OCI-AML3 viability; also: nearly all actives have a fitted effect of over 35% in size
Method in brief: as §1

[4] = BET inhibitor-based combinations targeting novel dependencies in MECOM-rearranged (r) AML: UCSD-AML1 cell line (AID 2202235); also: nearly all actives have a fitted effect of over 40% in size
Method in brief: (§2)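 Normalized to DMSO and empty-well controls, the luminescence data from CellTiter-Glo after 48 hr drug exposure were fitted across 11 concentrations. Reported metrics are area under the dose-response curve and its Z-transformed form.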

[5] = BET inhibitor-based combinations targeting novel dependencies in MECOM-rearranged (r) AML: AML-191 cell line (AID 2202236; also: nearly all actives have a fitted effect of over 35% in size)
Method in brief: as §1

[6] = BET inhibitor-based combinations targeting novel dependencies in MECOM-rearranged (r) AML: AML-194 cell line (AID 2202237; also: nearly all actives have a fitted effect of over 40% in size)
Method in brief: as §1

[7] = BET inhibitor-based combinations targeting novel dependencies in MECOM-rearranged (r) AML: HNT-34 cell line (AID 2202234); also: nearly all actives have a fitted effect of over 35% in size
Method in brief: as §2

[8] = BET inhibitor-based combinations targeting novel dependencies in MECOM-rearranged (r) AML: MV-4-11 cell line (AID 2202233); also: nearly all actives have a fitted effect of over 45% in size
Method in brief: as §2
Potency is read from the fitted curve at half-maximal effect.

Compound | activation [1] | viability [2] | Potency [3] | Potency [4] | Potency [5] | Potency [6] | Potency [7] | Potency [8] | Potency [2] | Potency [1]
C[C@]12CCC3c4ccc(O)cc4CCC3C1CCC2=O (stereo partly specified) | -0.196% | 99.9% | inactive | 26.3 µM (active) | inactive | inactive |  |  |  | 
CCC[C@H](N[C@@H](C)C(=O)N1[C@@H]2CCCC[C@H]2C[C@H]1C(=O)O)C(=O)OCC | -22.1% | 110% | inactive | inactive | inactive | inactive | inactive |  |  | 
Cc1ccc(/C=N/NC(=O)c2ccccc2Oc2ccccc2)o1 | -11.8% | 107% | inactive |  | inactive | inactive |  |  |  | 
COc1cc(C(C)C)c(Oc2cnc(NC(CO)CO)nc2N)cc1I | -13.5% | 99.2% | inactive | inactive | inactive | inactive |  |  |  | 
CN1c2cc(O)c(N=NC(N)=O)cc2CC1S(=O)(=O)O (stereo unspecified) | 16.4% | 89.9% | inactive | inactive |  | inactive |  |  |  | 
CCCCCCCCCCCCCCCC(=O)O[C@H]1[C@@H](O)[C@@H](O)[C@@H]([C@H](NC(=O)[C@@H]2C[C@@H](CCC)CN2C)[C@H](C)Cl)O[C@@H]1SC | 17.9% | 108% |  |  |  |  |  | 16.6 µM (active) |  | 
C[C@]1(c2nc3c(C(N)=O)cccc3[nH]2)CCCN1 | 53.7% | 113% | 8.33 µM (active) | inactive | inactive | inactive |  |  |  | 
COc1ccc(COc2cc3oc(=O)c4cc(C(C)O)ccc4c3cc2OC)cc1 (stereo unspecified) | 0.91% | 86.4% | 14.8 µM (active) |  | 20.9 µM (active) |  |  |  |  | 
Nc1ccn([C@@H]2CS[C@H](CO)O2)c(=O)n1 | -9.96% | 113% | inactive | inactive | inactive | inactive | inactive |  |  | 
O=[N+]([O-])c1cncn1CCN1CCOCC1 | -23.4% | 112% | inactive | inactive | inactive | inactive | inactive |  |  | 
COc1ccc(CC2=NN3C([C@@H](CCc4ccccc4)[C@@H](C)O)=NC(C)C3C(=O)N2)cc1OC (stereo partly specified) | -13.9% | 101% | 7.42 µM (active) | inactive | 16.6 µM (active) | inactive | 18.6 µM (active) |  |  | 
NC(N)=NC(N)=NCCc1ccccc1 | -18.4% and -5.97% |  | 16.6 µM (active) | inactive |  | inactive |  |  | 13.2 µM (active) | 
CN(C)c1ccc2nc3ccc(=[N+](C)C)cc-3sc2c1 |  |  | 5.25 µM (active) | 9.34 µM (active) | 2.95 µM (active) | 4.68 µM (active) | 7.42 µM (active) |  | 5.9 µM (active) | 17.4 µM (active)
O=C(O)c1cc(=O)c2c(OCC(O)COc3cccc4oc(C(=O)O)cc(=O)c34)cccc2o1 | 19.8% | 114% | inactive |  | inactive |  | inactive |  |  | 
O=C(O)c1ccc(-n2nc(-c3ccccc3O)nc2-c2ccccc2O)cc1 | -1.69% and -24.7% |  | 14.8 µM (active) | inactive | 16.6 µM (active) |  |  |  | 20.9 µM (active) | 
COC(=O)[C@H](c1ccccc1Cl)N1CCc2sccc2C1 | 12.2% | 110% | inactive | inactive | inactive | inactive | inactive |  |  | 
CC(C)C[C@H](CC(=O)O)C(=O)N[C@@H](Cc1c[nH]c2ccccc12)C(=O)N[C@@H](C)c1ccccc1 | -21.8% | 104% |  |  |  |  |  | inactive |  | 
CNC(=O)Nc1ccc(-c2nc(N3CC4CCC(C3)O4)c3cnn(C4CCC5(CC4)OCCO5)c3n2)cc1 | 8.27% |  | 0.105 µM (active) | 0.0295 µM (active) | 0.0295 µM (active) |  |  |  | 0.263 µM (active) | 
COC(=O)[C@H](Cc1ccccc1)NC(=O)[C@@H](N)CC(=O)O (H-Asp-Phe-OMe) | -35.6% and -14.3% | 112% | inactive | inactive | inactive | inactive | inactive |  |  | 
CCc1cc(Nc2nccc(-c3c(-c4ccc(OC)c(C(=O)Nc5c(F)cccc5F)c4)nc4ccccn34)n2)c(OC)cc1N1CCC(N2CCN(S(C)(=O)=O)CC2)CC1 | 14.2% and 2.68% | 113% | inactive | 10.5 µM (active) | 11.8 µM (active) | 11.8 µM (active) |  |  |  | 

Compound | activation [1] | viability [2] | Potency [3] | Potency [4] | Potency [5] | Potency [6] | Potency [7] | Potency [8] | Potency [2] | Potency [1]
c1cc(-c2sc(-c3ccncc3)c(-c3ccncc3)c2-c2ccncc2)ccn1 | 6.76% | 103% | inactive | inactive | inactive | inactive |  |  |  | 
COc1cc(OC2CCN(C)CC2)ccc1Nc1ncc2c(n1)n(C1CCCC1)c(=O)n2C | 2.88% |  | 13.2 µM (active) | 14.8 µM (active) | 18.6 µM (active) | 16.6 µM (active) | 13.2 µM (active) |  | 4.68 µM (active) | 
Cn1cc(-c2ccc3nnc(Sc4ccc5ncccc5c4)n3n2)cn1 | -0.663% | 107% | inactive |  | inactive | inactive |  |  |  | 
CC(=O)OC1C(C)OC(Oc2c(-c3ccc(O)cc3)oc3cc(O)cc(O)c3c2=O)C(O)C1OC(C)=O (stereo unspecified) | 34.7% | 114% | inactive | inactive | inactive | inactive | inactive |  |  | 
COc1c(N2C[C@@H]3CCCN[C@H]3C2)c(F)cc2c(=O)c(C(=O)O)cn(C3CC3)c12 | 0.987% |  | inactive |  | inactive |  | inactive |  | 14.8 µM (active) | 
CC(S)C(=O)NCC(=O)O (stereo unspecified) | 9.72% | 114% | 8.33 µM (active) | inactive |  | inactive | inactive |  |  | 
CCCCCCCCCCCCc1ccc(S(=O)(=O)Nc2nncs2)cc1 | -6.63% | 118% | inactive | inactive | inactive | inactive | inactive |  |  | 
COC(=O)Nc1cc(Nc2cc(NC3CC3)c3ncc(C#N)n3n2)c(Cl)c(N2CCN(C)CC2)c1 | -10.3% |  | 3.32 µM (active) | 2.63 µM (active) | 2.63 µM (active) | 2.63 µM (active) | 1.32 µM (active) |  | 2.95 µM (active) | 
CCOC(=O)c1ccc(OC(=O)CCCCCN=C(N)N)cc1 | 31% | 106% | inactive | inactive |  | inactive | inactive |  |  | 
O=C(O)CCCCC(CCSCc1ccccc1)SCc1ccccc1 (stereo unspecified) | 1.42% | 107% | inactive | inactive | inactive | inactive |  |  |  | 
CCC(C)(C)c1ccc(CC(C)CN2C[C@@H](C)O[C@@H](C)C2)cc1 (stereo partly specified) | -16.4% | 82.6% | inactive | inactive |  | inactive | inactive |  |  | 
CC(C)Cn1cnc2c(N)nc3ccccc3c21 | -10% and 13.9% | 101% | inactive |  | inactive | inactive | inactive |  |  | 
CC(C)OC(=O)C(C(=O)OC(C)C)=C1SC=CS1 | 3.95% and 27.9% | 105% | inactive |  | inactive | inactive | inactive |  |  | 
CC(C)(Sc1cc(C(C)(C)C)c(O)c(C(C)(C)C)c1)Sc1cc(C(C)(C)C)c(O)c(C(C)(C)C)c1 | 5.08% and 14.9% | 103% | inactive | inactive |  | 13.2 µM (active) | inactive |  |  | 
COc1ccc(Nc2nccc(NCCO)n2)cc1 | 25.6% | 106% | 23.5 µM (active) | inactive | inactive | inactive | inactive |  |  | 
C[C@@H]1CN(CC(=O)Nc2ccc3c(c2)Cc2cccc(-c4cc(=O)cc(N5CCOCC5)o4)c2S3)C[C@H](C)O1 |  | 86.1% |  |  |  |  |  | 14.8 µM (active) |  | 27.3 µM (active)
Cc1ccc(-n2nc(C(C)(C)C)cc2NC(=O)Nc2ccc(OCCN3CCOCC3)c3ccccc23)cc1 | 23.4% | 102% | 18.6 µM (active) |  | 18.6 µM (active) |  |  |  |  | 
CC(C)(C)NC(=O)[C@H]1CC[C@H]2[C@@H]3CC[C@H]4NC(=O)C=C[C@]4(C)[C@H]3CC[C@]12C | -14.2% and -4.21% | 98.4% | inactive | inactive | inactive | inactive | inactive |  |  | 
COc1cc(S(C)(=O)=O)ccc1Nc1nc2ccc(-c3ccc(NC(=O)[C@H](C)c4ccc(F)cc4)cc3)cn2n1 | -11.7% |  | 0.934 µM (active) | 1.32 µM (active) |  | 1.32 µM (active) |  |  | 0.235 µM (active) | 
C=C1c2cccc(O)c2C(O)=C2C(=O)[C@@]3(O)C(O)=C(C(N)=O)C(=O)[C@@H](N(C)C)[C@@H]3[C@@H](O)[C@H]12 | 22.8% | 86.7% |  | inactive | inactive | inactive |  | inactive |  | 
